This is a sample that favours compounds with a hit; in the whole collection about 5.7% have one here.
ssDAF-12 act: S. stercoralis DAF-12 nuclear receptor activators, primary screen, cell-based, luminescence, HEK293, GRIP1 co-expression, lit1-tk-luc; Nuclear hormone receptor DAF-12 (Strongyloides stercoralis); HEK293 ssDAF-12/GRIP1 lit1-tk-luc reporter; % of 3 µM dafachronic acid response; activation, % at 6.8 µM; 370,000 compounds, 1% hits; AID 652126, 2013;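 active = activation above the mean over all tested compounds plus 3 SD, cut at about 0.9% in these data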;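 also: 0% = DMSO-only wells and 100% = 3 µM delta7-dafachronic acid wells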
DAX1 inh-1: DAX1 (NR0B1) inhibitors, primary screen, cell-based, HEK293, Gal4-DAX1, luciferase luminescence | HEK293 Gal4-DAX1 luciferase reporter | inhibition, % at 6.75 µM | 340,000 compounds, 0.99% hits | Nuclear receptor subfamily 0 group B member 1 (Homo sapiens), P51843;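 active = inhibition above the mean over all tested compounds plus 3 SD, cut at about 4.2% in these data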;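 also: 0% = DAX1-transfected cells with DMSO and 100% = empty-vector control cells with DMSO; inhibition shows as a rise in luminescence from relieved DAX1 repression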
hcDAF-12 act: H. contortus DAF-12 nuclear receptor activators, primary screen, cell-based, luminescence, HEK293, lit1-tk-luc reporter; 370,000 compounds, 1.4% hits; activation, % at 6.8 µM; AID 652067, 2013; HEK293 hcDAF-12 lit1-tk-luc reporter; 0% DMSO, 100% Δ7-dafachronic acid;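 active = activation above the mean of all tested compounds plus 3 SD, cut at about 5.5% in these data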;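 also: 100% = response to 3 µM Δ7-dafachronic acid high control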
AHR activator: AHR activators, primary screen, cell-based, luminescence, luciferase reporter, human; Aryl hydrocarbon receptor (Homo sapiens), P35869; AHR-responsive luciferase reporter cells; activation, % at 5 µM; 320,000 compounds, 2.5% hits; in the data active = activation above about 47%;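 also: 0% = vehicle wells and 100% = reference agonist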
hgDAF12 agonist: H. glycines DAF-12 receptor agonists, primary screen, cell-based, luminescence, HEK293, GAL4 fusion, UAS-luciferase; Nuclear hormone receptor DAF-12 (Heterodera glycines), GAL4 fusion; HEK293 GAL4-hgDAF12 UAS-luciferase reporter, agonist luminescence; normalized to butyrate control; activation, % at 6.8 µM; 370,000 compounds, 1.8% hits; AID 687014, 2013;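 active = activation above a cutoff set at the mean of all screened compounds plus 3 SD, cut at about 10% in these data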;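 also: 0% = DMSO wells and 100% = sodium butyrate wells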
DAX1 inh-2: DAX1 (NR0B1) inhibitors on StAR promoter, primary screen, cell-based, luminescence, SF-1 (NR5A1), full-length DAX-1. AID 652010, 2013. 370,000 compounds, 1.1% hits. inhibition, % at 6.8 µM. HEK293T StAR-luciferase reporter, SF-1/DAX-1 repression relief;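 active = inhibition above the mean over all tested compounds plus 3 SD, cut at about 3.6% in these data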;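 also: 0% = DAX-1 cells with DMSO and 100% = cells lacking DAX-1 with DMSO; higher inhibition means more luminescence from relief of DAX-1 repression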
DAX1 conf: DAX1 (NR0B1) inhibitors relieving SF-1 repression, confirmation, cell-based, luminescence, HEK293T, full-length DAX-1, SF-1 activated StAR promoter. inhibition, % at 6.8 µM. shares compounds with DAX1 inh-2. HEK293T StAR-promoter luciferase reporter, SF-1/DAX-1 repression. 2,400 compounds, 87% hits;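 active = inhibition above the average of every tested compound plus 3 SD, cut at about 3.8% in these data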;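 also: 0% = DAX-1 cells with DMSO and 100% = no DAX-1 control cells with DMSO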
Target sequence (P51843 whole entry, looked up): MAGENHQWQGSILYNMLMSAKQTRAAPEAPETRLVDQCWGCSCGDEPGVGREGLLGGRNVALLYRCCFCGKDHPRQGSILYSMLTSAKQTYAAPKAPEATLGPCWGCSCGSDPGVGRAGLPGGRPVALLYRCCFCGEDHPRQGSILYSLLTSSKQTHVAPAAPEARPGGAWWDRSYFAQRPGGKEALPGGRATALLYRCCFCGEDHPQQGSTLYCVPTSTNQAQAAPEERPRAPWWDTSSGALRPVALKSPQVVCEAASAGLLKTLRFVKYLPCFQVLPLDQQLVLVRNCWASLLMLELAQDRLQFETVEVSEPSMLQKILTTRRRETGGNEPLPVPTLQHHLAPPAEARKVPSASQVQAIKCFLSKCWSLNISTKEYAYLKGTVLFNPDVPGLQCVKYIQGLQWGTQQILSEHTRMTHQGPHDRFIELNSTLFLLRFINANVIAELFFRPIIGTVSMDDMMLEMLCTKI
SF1 AF2mut Luc: StAR reporter signal changes without DAX1, counter-screen for DAX1 inhibitor project, cell-based, luminescence, AF-2 mutant SF-1, transactivation. 2,400 compounds, 78% hits. shares compounds with DAX1 inh-2. AID 652136, 2013. HEK293 StAR-luciferase, SF-1 AF2 mutant. inhibition, % at 6.8 µM;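 active = inhibition above the mean of all tested compounds plus 3 SD, cut at about 3% in these data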;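 also: 0% = DAX-1 transfected cells with DMSO and 100% = cells without DAX-1 with DMSO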
Active calls of the source: *; . = no result given.

SMILES	ssDAF-12 act	DAX1 inh-1	hcDAF-12 act	AHR activator	hgDAF12 agonist	DAX1 inh-2	DAX1 conf	SF1 AF2mut Luc
Cc1c(C(=O)OCC2CCCO2)[nH]c2c1C(=O)CC(c1ccco1)C2 (stereo not given)	.	-3.5	.	8.3	.	.	.	.
O=C(N/N=C/c1ccsc1)c1ccccn1	0.6	5.0*	6.3*	2.0	13.2*	5.7*	4.7*	2.7
Nc1nnc(CC(=O)N/N=C/c2ccc(-c3ccc(F)cc3)o2)s1	-1.9	.	-1.7	-1.8	-0.9	0.3	.	.
C=CCOc1c(Br)cc(/C=N/Nc2ccc(C(=O)O)cc2)cc1OCC	-0.6	1.0	4.3	-2.3	11.9*	7.3*	13.1*	8.7*
CCC1(O)CC2CN(CCc3c([nH]c4ccccc34)C(C(=O)OC)(c3cc4c(cc3OC)N(C=O)C3C(O)(C(=O)OC)C(OC(C)=O)C5(CC)C=CCN6CCC43C65)C2)C1 (stereo not given)	-0.5	2.5	1.7	.	-6.8	5.2*	21.1*	-6.2
COc1ccccc1-c1nnc(-c2ccc(N3CCOCC3)cc2)o1	-0.8	0.7	0.1	30.7	8.0	-0.2	.	.
COC(=O)c1cc(S(=O)(=O)N2CCCC2=O)c(Cl)cc1Cl	-1.1	0.8	-0.6	3.5	-2.6	-0.8	.	.
NC(=O)c1ncn([C@@H]2O[C@H](C(=O)N[C@H](Cc3ccccc3)C(=O)O)[C@@H](O)[C@H]2O)n1	-1.3	.	2.0	.	-6.8	0.3	.	.
Cc1ccc2oc(C(=O)NCCCN3CCOCC3)c(C)c2c1	0.3	3.0	5.2	7.3	11.4*	6.6*	8.9*	7.6*
COc1ccc(Cc2nc3ccc(C(=O)N4CCOCC4)cc3o2)cc1	-0.3	2.4	4.5	5.3	9.8	5.4*	7.4*	3.8*
O=C(C=Cc1ccccc1)N1CCCCC1	-0.5	2.2	2.5	.	5.4	5.2*	6.2*	4.7*
Cc1c(C(=O)N2CCCCC2)oc2ccc(Br)cc12	0.7	0.3	1.1	7.9	11.2*	5.5*	5.8*	4.0*
Cn1c(C(=O)N2CCCC(C(=O)O)C2)cc2sccc21 (stereo not given)	-1.1	0.1	0.6	4.4	0.4	0.2	.	.
Fc1cccc(Cc2c(-c3ccccc3)nc3ccc(Cl)cn23)c1	-0.9	.	0.6	.	3.2	4.6*	-0.1	0.3
CC(=O)N1CCN(C(=O)c2cc3c(s2)CCCC3)CC1	-0.1	-0.5	-0.1	.	2.0	4.6*	2.9	1.7
Cc1ccc(NC(=O)COc2ccc3c(c2)OCO3)c(Cl)c1	-0.8	1.1	2.9	0.1	13.2*	5.0*	9.2*	4.3*
C/C(=C\c1ccco1)CN1CCN(Cc2ccc(C)o2)C(CCO)C1 (stereo not given)	-1.1	0.9	2.3	2.5	-0.8	0.5	.	.
CC(NC(=O)c1ccc(NC(=O)CC2SC(N3CCCC3)=NC2=O)cc1)c1ccc(F)cc1 (stereo not given)	-1.2	0.1	-0.8	0.2	-2.2	-2.3	.	.
O=C(CN1C(=O)C2CC=CCC2C1=O)Nc1ccc(F)cc1F (stereo not given)	-0.6	0.1	1.5	0.5	-4.3	-1.2	.	.
O=Cc1ccc(OCC(=O)N2CCc3ccccc32)c(Br)c1	-0.3	0.3	2.2	.	6.8	2.1	.	.
O=C(Nc1nnc(-c2ccco2)s1)c1ccccc1	0.4	-0.6	6.5*	10.2	10.6*	6.6*	15.6*	6.2*
CC(=O)c1cccc(NC(=S)NC(=O)c2cncc(Br)c2)c1	0.2	1.5	0.5	29.9	4.6	-0.4	.	.
O=C(OCC(=O)N1CCCCC1)c1cc(=O)[nH]c2ccccc12	-0.5	1.4	2.9	5.7	5.7	4.9*	3.3	2.5
CC(C)(C)OC(=O)N1CCC(C(=O)Nc2ccc3c(c2)CCC3)CC1	0.3	1.0	2.2	19.8	12.2*	4.7*	4.7*	2.6
O=C(N[C@H]1/C=C\[C@@H](O)CCCC1)OCc1ccccc1	0.6	3.1	4.8	.	11.0*	7.6*	10.6*	9.1*
SMILES	ssDAF-12 act	DAX1 inh-1	hcDAF-12 act	AHR activator	hgDAF12 agonist	DAX1 inh-2	DAX1 conf	SF1 AF2mut Luc
CC(=O)Nc1cnc(-c2ccc3c(c2)OCO3)cn1	-0.4	.	4.6	.	12.4*	4.8*	9.0*	5.7*
COc1ccc(CNC(=O)CN(Cc2ccco2)C(=O)CCC(=O)Nc2ccccn2)cc1	-1.1	-0.2	-2.5	0.0	-1.9	0.0	.	.
Cc1cccc(C)c1-n1nnnc1C1c2ccccc2C(=O)N1C1CC1 (stereo not given)	-1.1	.	-0.3	.	-0.3	4.9*	-1.9	-1.1
CCCn1c(C)cc(C(=O)CN2C(=O)c3ccccc3S2(=O)=O)c1C	-3.0	-4.4	-7.5	.	-19.3	-5.9	.	.
COc1ccc(CCNC(=O)c2ccc(NS(=O)(=O)c3ccc4[nH]c(=O)[nH]c4c3)cc2)cc1	-1.0	0.9	-1.0	2.8	-2.0	-2.0	.	.
CCOC(=O)N1CCN(C(=O)c2ccc3oc(CCCc4ccccc4)nc3c2)CC1	-0.8	1.9	3.1	17.9	8.1	5.2*	6.0*	2.2
CC(C)[C@@H](C)/C=C/[C@@H](C)[C@H]1CC[C@@H]2[C@]1(C)CCC1[C@]23C=C[C@]2(C[C@@H](O)CC[C@]12C)N(c1cnccn1)O3 (stereo not given in full)	-0.4	.	2.4	.	1.9	4.6*	-0.1	0.4
O=C(O)c1cccc(N/N=C/c2ccc(F)c(F)c2)c1	0.1	-1.7	2.7	0.9	9.0	5.0*	11.5*	7.2*
O=C(O)CNC(=O)c1ccc(N2CCOCC2)cc1[N+](=O)[O-]	-1.2	0.8	-0.2	0.2	-1.5	1.6	.	.
O=C(Nc1ccc2[nH]ncc2c1)c1ccccc1Br	-0.6	1.0	4.2	14.6	12.4*	1.7	.	.
CSc1ccc(/C=C(\C#N)C(=O)Nc2cccc(C)c2)cc1	-0.4	2.4	-0.5	0.3	1.1	-0.9	.	.
CC(C)C(C(=O)Nc1ccc2c(c1)OCCOCCOCCOCCO2)N1C(=O)c2ccccc2C1=O (stereo not given)	-1.3	0.5	2.0	-1.8	2.8	0.1	.	.
O=C(Nc1ccc2[nH]ncc2c1)c1ccc(F)cc1	-0.8	0.2	-1.1	15.1	9.8	2.5	.	.
